Over roughly 81,000 sequences, “one-hybrid fitness for binding parS DNA” has its median near -0.17; the highest 2% begin near 0.51. The sample as a whole holds a higher share of the highest values than the screen did.
B1: Caulobacter ParB omega fusion; a variant is named by its letters at X, in order, B8GW30 (parent)
chain: MESVVVGEPGMSEGRRGLGRGLSALLGEVDAAPAQAPGEQLGGSREAPIEILQRNPDQPRRTFREEDLEDLSNSIREKGVLQPILVRPSPDTAGEYQIVAGERAWRAAQRAGLKTVPIMVRELDDLAVLEIGIIENVQRADLNVLEEALSYKVLMEKFERTQENIAQTIGKSXSHVANXMRLLXLPDEVQSYLVSGELTAXHARAIAAAADPVALAKQIIEGGLSVRETEALARKAPNLSAGKSKGGRPPRVKDTDTQALESDLSSVLGLDVSIDHRGSTGTLTITYATLEQLDDLCNRLTRGI

Variants of: B1
Experiment: one-hybrid fitness for binding parS DNA (scaled: cognate 1, non-cognate 0); higher = stronger binding
Details: with parS DNA site
How it was run: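 Caulobacter ParB libraries with four specificity codons randomised were screened by bacterial one-hybrid selection in the E. coli USO strain, using a HIS3 reporter whose site lies 19 bp from the promoter. Selection ran for 48 hours at 37°C on M9 lacking histidine, with 0.1 mM IPTG and 5 mM 3-AT. Plasmids were Illumina-sequenced before and after selection, three replicate libraries were pooled, and variants with under 10 reads were dropped. Fitness is the log change in each variant's read ratio to wild type, rescaled against the cognate and non-cognate sites.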
In the case of ELGD, the “one-hybrid fitness for binding parS DNA” value is reported as no more than 0.2.
For QSMI, the “one-hybrid fitness for binding parS DNA” value was no more than 0.2.
In the case of EQMT, the “one-hybrid fitness for binding parS DNA” value is reported as no more than 0.2.
For IWTC, the “one-hybrid fitness for binding parS DNA” value was no more than 0.2.
For GPTP, the “one-hybrid fitness for binding parS DNA” value was no more than 0.2.
For PHIN, the “one-hybrid fitness for binding parS DNA” value was no more than 0.2.
LTQT was tested, and the “one-hybrid fitness for binding parS DNA” value was no more than 0.2.
In the case of RDMK, the “one-hybrid fitness for binding parS DNA” value is reported as no more than 0.2.
In the case of TFCT, the “one-hybrid fitness for binding parS DNA” value is reported as no more than 0.2.
With RMLL the “one-hybrid fitness for binding parS DNA” value was no more than 0.2.
RMLC was tested, and the “one-hybrid fitness for binding parS DNA” value was 0.983.
For RMLR, the “one-hybrid fitness for binding parS DNA” value was no more than 0.2.
THQL was tested, and the “one-hybrid fitness for binding parS DNA” value was no more than 0.2.
With RMEA the “one-hybrid fitness for binding parS DNA” value was 0.495.
NMRA was tested, and the “one-hybrid fitness for binding parS DNA” value was no more than 0.2.
For RMYA, the “one-hybrid fitness for binding parS DNA” value was 0.651.
For RMRA, the “one-hybrid fitness for binding parS DNA” value was 0.765.
For DMYA, the “one-hybrid fitness for binding parS DNA” value was no more than 0.2.
With QQDP the “one-hybrid fitness for binding parS DNA” value was no more than 0.2.
For GWES, the “one-hybrid fitness for binding parS DNA” value was no more than 0.2.
For RPIG, the “one-hybrid fitness for binding parS DNA” value was no more than 0.2.
For RSPG, the “one-hybrid fitness for binding parS DNA” value was 0.507.
In the case of REIG, the “one-hybrid fitness for binding parS DNA” value is reported as no more than 0.2.
For RCIG, the “one-hybrid fitness for binding parS DNA” value was 0.955.
In the case of RDIG, the “one-hybrid fitness for binding parS DNA” value is reported as no more than 0.2.
With RSIG the “one-hybrid fitness for binding parS DNA” value was 0.822.
PLWA was tested, and the “one-hybrid fitness for binding parS DNA” value was no more than 0.2.
In the case of FGAE, the “one-hybrid fitness for binding parS DNA” value is reported as no more than 0.2.
In the case of KGTY, the “one-hybrid fitness for binding parS DNA” value is reported as no more than 0.2.
For VTTC, the “one-hybrid fitness for binding parS DNA” value was no more than 0.2.
For MCDS, the “one-hybrid fitness for binding parS DNA” value was no more than 0.2.
For TPPY, the “one-hybrid fitness for binding parS DNA” value was no more than 0.2.
For HNSC, the “one-hybrid fitness for binding parS DNA” value was no more than 0.2.
In the case of RMDG, the “one-hybrid fitness for binding parS DNA” value is reported as 0.917.
RMHG was tested, and the “one-hybrid fitness for binding parS DNA” value was 1.01.
RMGN was tested, and the “one-hybrid fitness for binding parS DNA” value was 0.453.
RMHF was tested, and the “one-hybrid fitness for binding parS DNA” value was 0.269.
With RMDH the “one-hybrid fitness for binding parS DNA” value was no more than 0.2.
For RMYG, the “one-hybrid fitness for binding parS DNA” value was 1.03.
RMGG was tested, and the “one-hybrid fitness for binding parS DNA” value was 0.993.
For RMDN, the “one-hybrid fitness for binding parS DNA” value was 0.375.
With RMGH the “one-hybrid fitness for binding parS DNA” value was no more than 0.2.
For RMYR, the “one-hybrid fitness for binding parS DNA” value was 0.225.
In the case of RMHM, the “one-hybrid fitness for binding parS DNA” value is reported as 0.374.
In the case of RMYQ, the “one-hybrid fitness for binding parS DNA” value is reported as 0.205.
SGDY was tested, and the “one-hybrid fitness for binding parS DNA” value was no more than 0.2.
SKDT was tested, and the “one-hybrid fitness for binding parS DNA” value was no more than 0.2.
In the case of VGNC, the “one-hybrid fitness for binding parS DNA” value is reported as no more than 0.2.
In the case of RNAF, the “one-hybrid fitness for binding parS DNA” value is reported as no more than 0.2.
With FYKS the “one-hybrid fitness for binding parS DNA” value was no more than 0.2.
RLMI was tested, and the “one-hybrid fitness for binding parS DNA” value was no more than 0.2.
In the case of SYAC, the “one-hybrid fitness for binding parS DNA” value is reported as no more than 0.2.
In the case of QDNF, the “one-hybrid fitness for binding parS DNA” value is reported as no more than 0.2.
With CRIC the “one-hybrid fitness for binding parS DNA” value was no more than 0.2.
With DYAR the “one-hybrid fitness for binding parS DNA” value was no more than 0.2.
For QGFS, the “one-hybrid fitness for binding parS DNA” value was no more than 0.2.
For TIDG, the “one-hybrid fitness for binding parS DNA” value was no more than 0.2.
With QNGG the “one-hybrid fitness for binding parS DNA” value was no more than 0.2.
For NVIK, the “one-hybrid fitness for binding parS DNA” value was no more than 0.2.
With RMRG the “one-hybrid fitness for binding parS DNA” value was 0.962.
RMRL was tested, and the “one-hybrid fitness for binding parS DNA” value was no more than 0.2.
In the case of RMNR, the “one-hybrid fitness for binding parS DNA” value is reported as no more than 0.2.
For RMRF, the “one-hybrid fitness for binding parS DNA” value was 0.368.
RMNG was tested, and the “one-hybrid fitness for binding parS DNA” value was 0.999.
In the case of RMNM, the “one-hybrid fitness for binding parS DNA” value is reported as 0.351.
In the case of PVDG, the “one-hybrid fitness for binding parS DNA” value is reported as no more than 0.2.
With TFGE the “one-hybrid fitness for binding parS DNA” value was no more than 0.2.
For DQLH, the “one-hybrid fitness for binding parS DNA” value was no more than 0.2.
HHQA was tested, and the “one-hybrid fitness for binding parS DNA” value was no more than 0.2.
For RCVS, the “one-hybrid fitness for binding parS DNA” value was 1.02.
In the case of RCVH, the “one-hybrid fitness for binding parS DNA” value is reported as no more than 0.2.
For RSVS, the “one-hybrid fitness for binding parS DNA” value was 0.946.
RSVP was tested, and the “one-hybrid fitness for binding parS DNA” value was no more than 0.2.
In the case of RSVN, the “one-hybrid fitness for binding parS DNA” value is reported as 0.342.
For RPVS, the “one-hybrid fitness for binding parS DNA” value was no more than 0.2.
For RDPY, the “one-hybrid fitness for binding parS DNA” value was no more than 0.2.
NTKG was tested, and the “one-hybrid fitness for binding parS DNA” value was no more than 0.2.
For RMNN, the “one-hybrid fitness for binding parS DNA” value was 0.467.
In the case of RMNC, the “one-hybrid fitness for binding parS DNA” value is reported as 0.969.
RMNE was tested, and the “one-hybrid fitness for binding parS DNA” value was no more than 0.2.
RMDC was tested, and the “one-hybrid fitness for binding parS DNA” value was 0.889.
RMDM was tested, and the “one-hybrid fitness for binding parS DNA” value was 0.302.
With RMDK the “one-hybrid fitness for binding parS DNA” value was no more than 0.2.
For KILI, the “one-hybrid fitness for binding parS DNA” value was no more than 0.2.
For PNVW, the “one-hybrid fitness for binding parS DNA” value was no more than 0.2.
With STNR the “one-hybrid fitness for binding parS DNA” value was no more than 0.2.
QRCN was tested, and the “one-hybrid fitness for binding parS DNA” value was no more than 0.2.
DTKC was tested, and the “one-hybrid fitness for binding parS DNA” value was no more than 0.2.
For RTKK, the “one-hybrid fitness for binding parS DNA” value was no more than 0.2.
In the case of RTVC, the “one-hybrid fitness for binding parS DNA” value is reported as 0.929.
For RTVR, the “one-hybrid fitness for binding parS DNA” value was no more than 0.2.
In the case of RTKC, the “one-hybrid fitness for binding parS DNA” value is reported as 0.813.
With TIRR the “one-hybrid fitness for binding parS DNA” value was no more than 0.2.
With RNYV the “one-hybrid fitness for binding parS DNA” value was no more than 0.2.
For LASP, the “one-hybrid fitness for binding parS DNA” value was no more than 0.2.
DNAR was tested, and the “one-hybrid fitness for binding parS DNA” value was no more than 0.2.
With QMYE the “one-hybrid fitness for binding parS DNA” value was no more than 0.2.

Reference: a collection of fitness landscapes (doi:10.1016/j.celrep.2020.107928)
